Assay results as given in PubChem BioAssay.
Calls of active or inactive are those of the source.

Columns and labels:
[1] = test system: Human papillomavirus type 1a protein E7 (residues 44-93); assay: HPV1a E7 fragment binders on microarrays, primary screen, biochemical, small-molecule microarray, residues 44-93, 635 nm fluorescence (AID 1108); details: small-molecule microarray binding, fluorescence 635 nm; higher = more signal;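 further: E7 fragment applied at 1 µg/mL in TBST for 1 h at 4 C; score combines spot fluorescence with its signal to noise ratio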
[2] = modulators of HCV replicon luciferase signal, primary screen, HCV replication inhibitor project, Huh7 cells, luciferase reporter (AID 1109); details: 48 h, higher = more signal;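 further: huh7 hepatoma cells harbouring a luciferase neomycin HCV replicon reporter; luciferase luminescence as measure of HCV replicon replication; test concentration not given here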
[3] = target: Left-right determination factor 2 (Homo sapiens) (UniProt O00292); assay: LEFTY2 binders on small-molecule microarrays, primary screen, biochemical, small-molecule microarray, 635 nm fluorescence scan (AID 1110); details: LEFTY2 binding, higher = more signal
Chain of Left-right determination factor 2 (Homo sapiens) (O00292 whole entry, looked up): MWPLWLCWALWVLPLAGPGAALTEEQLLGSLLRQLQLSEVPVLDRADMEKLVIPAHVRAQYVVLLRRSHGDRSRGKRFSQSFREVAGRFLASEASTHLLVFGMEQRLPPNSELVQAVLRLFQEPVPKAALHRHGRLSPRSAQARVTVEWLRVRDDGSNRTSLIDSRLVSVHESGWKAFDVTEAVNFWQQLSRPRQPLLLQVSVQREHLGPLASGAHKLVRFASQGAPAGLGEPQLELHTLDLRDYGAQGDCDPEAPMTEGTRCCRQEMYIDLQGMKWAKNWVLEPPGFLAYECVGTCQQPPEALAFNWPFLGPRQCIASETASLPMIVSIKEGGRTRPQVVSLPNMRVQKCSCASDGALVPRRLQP

[4] = target: Calmodulin-1 (Homo sapiens) (UniProt P0DP23); assay: CALM1 binders on microarrays, EGTA buffer, profiling panel, biochemical, small-molecule microarray, Cy5-labelled CALM1 (AID 1111); details: Cy5-CALM1 binding fluorescence, higher = more signal;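 further: labelled calmodulin applied in Tris saline Tween buffer holding calcium plus EGTA and DTT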
[5] = target: Calmodulin-1 (Homo sapiens) (UniProt P0DP23); assay: calcium-bound CALM1 binders on microarrays, profiling panel, artefact control for SMM control-protein annotation, biochemical, small-molecule microarray, Cy5-labelled CALM1, plus calcium (AID 1112); details: Cy5-CALM1 binding fluorescence, higher = more signal;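 further: score merges spot fluorescence with signal to noise from triplicate slides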
[6] = small-molecule microarray binders of probe aWnt5a, primary screen, biochemical, biotinylated probe, 635/667 nm fluorescence (AID 1113); details: higher = more signal;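 further: score merges 667 nm fluorescence intensity with signal-to-noise per printed feature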
[7] = small-molecule microarray binders of probe aShh, primary screen, biochemical, biotinylated probe, 635/667 nm fluorescence (AID 1114); details: higher = more signal;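 further: probe is biotin-labelled aShh protein from a stem cell growth factor screen; measures binding of labelled protein to compounds printed on the slide; score merges feature fluorescence at 667 nm with signal-to-noise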
[8] = small-molecule microarray binders of probe aNog, primary screen, biochemical, biotinylated probe, 635/667 nm fluorescence (AID 1115); details: higher = more signal;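 further: probe is biotinylated aNog protein used at 0.15 µg/mL for 1 h at 4 C; z-score combines 667 nm fluorescence of each spot with its signal to noise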
[9] = target: Torsin-1A-interacting protein 1 (Homo sapiens) (UniProt Q5JTV8); assay: LAP1 binders from COS7 cell lysate, primary screen, small-molecule microarray, 635/667 nm fluorescence (AID 1116); details: COS7-hLAP1 lysate binding, 635 nm fluorescence, higher = more signal
Chain of Torsin-1A-interacting protein 1 (Homo sapiens) (Q5JTV8 whole entry, looked up): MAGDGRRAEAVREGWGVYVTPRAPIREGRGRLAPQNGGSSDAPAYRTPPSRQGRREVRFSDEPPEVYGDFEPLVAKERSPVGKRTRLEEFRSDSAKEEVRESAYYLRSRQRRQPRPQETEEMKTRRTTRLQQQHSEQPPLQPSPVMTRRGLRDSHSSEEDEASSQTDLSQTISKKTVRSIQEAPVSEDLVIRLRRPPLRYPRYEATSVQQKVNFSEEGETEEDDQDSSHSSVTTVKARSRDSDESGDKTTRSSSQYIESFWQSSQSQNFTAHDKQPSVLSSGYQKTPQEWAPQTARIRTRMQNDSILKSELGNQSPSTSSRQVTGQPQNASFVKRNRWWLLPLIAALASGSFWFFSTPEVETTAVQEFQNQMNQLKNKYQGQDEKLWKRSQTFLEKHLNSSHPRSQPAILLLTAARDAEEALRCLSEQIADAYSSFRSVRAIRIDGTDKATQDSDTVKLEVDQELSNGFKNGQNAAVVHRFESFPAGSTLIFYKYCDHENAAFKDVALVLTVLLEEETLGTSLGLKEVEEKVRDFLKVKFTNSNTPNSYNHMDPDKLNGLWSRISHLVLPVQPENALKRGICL

[10] = target: Alpha-bungarotoxin (Bungarus multicinctus) (UniProt P60615); assay: alpha-bungarotoxin binders on microarray, profiling panel, artefact control for SMM control protein annotation, biochemical, small-molecule microarray, Alexa647 label, 635/667 nm fluorescence (AID 1117); details: alpha-BTX-A647 binding fluorescence, higher = more signal
Chain of Alpha-bungarotoxin (Bungarus multicinctus) (P60615 whole entry, looked up): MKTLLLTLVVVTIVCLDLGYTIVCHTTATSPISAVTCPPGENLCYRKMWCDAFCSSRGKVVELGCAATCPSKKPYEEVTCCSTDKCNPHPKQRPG

Albumin (Bos taurus) = Albumin (Bos taurus) (UniProt P02769); assay: bovine serum albumin binders on microarray, profiling panel, artefact control for SMM control protein annotation, biochemical, small-molecule microarray, Alexa647 label, 635/667 nm fluorescence (AID 1118); details: BSA-A647 binding, fluorescence 635 nm, higher = more signal;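 further: score merges 667 nm emission intensity and signal-to-noise per printed compound spot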
Chain of Albumin (Bos taurus) (P02769 whole entry, looked up): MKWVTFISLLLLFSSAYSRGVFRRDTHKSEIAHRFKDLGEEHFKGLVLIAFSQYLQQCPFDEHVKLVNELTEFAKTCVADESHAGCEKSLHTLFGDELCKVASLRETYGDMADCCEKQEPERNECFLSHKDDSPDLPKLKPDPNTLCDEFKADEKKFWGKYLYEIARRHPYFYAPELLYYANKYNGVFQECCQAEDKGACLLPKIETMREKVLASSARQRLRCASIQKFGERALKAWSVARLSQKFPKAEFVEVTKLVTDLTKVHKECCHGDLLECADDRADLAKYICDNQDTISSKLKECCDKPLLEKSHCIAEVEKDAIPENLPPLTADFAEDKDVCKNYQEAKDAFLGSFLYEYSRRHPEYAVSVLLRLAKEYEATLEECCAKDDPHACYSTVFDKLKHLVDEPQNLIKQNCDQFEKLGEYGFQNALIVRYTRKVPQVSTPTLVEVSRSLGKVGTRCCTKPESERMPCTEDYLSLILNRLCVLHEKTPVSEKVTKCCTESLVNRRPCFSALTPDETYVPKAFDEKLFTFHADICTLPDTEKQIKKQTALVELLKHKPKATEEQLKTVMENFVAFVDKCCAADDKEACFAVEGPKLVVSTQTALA

[11] = small-molecule microarray binders of probe aXIP, primary screen, biochemical, NeuroSMM set, 635/667 nm fluorescence (AID 1119); details: higher = more signal, called active from +8 up or from −8 down;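 further: probe is the protein aXip251-270 applied at 1 µg/mL to compound-printed slides; binding of probe to printed compounds measured as 667 nm fluorescence plus signal to noise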
[12] = small-molecule binders of probe aNOTCH3, primary screen, biochemical, small-molecule microarray, 635/667 nm fluorescence (AID 1120); details: higher = more signal;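 further: probe is a biotin-tagged antibody raised against NOTCH3 rather than NOTCH3 protein; score merges spot fluorescence near 667 nm with spot signal to noise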
[13] = small-molecule binders of probe aNOTCH2, primary screen, biochemical, small-molecule microarray, 635/667 nm fluorescence (AID 1121); details: higher = more signal;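 further: score merges feature fluorescence read at 667 nm with its signal to noise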
[14] = target: Carbonic anhydrase 2 (Homo sapiens) (UniProt P00918); assay: CAII small-molecule binders, profiling panel, biochemical, small-molecule microarray, Alexa647-labelled CAII (AID 1122); details: CAII-A647 binding fluorescence, higher = more signal
[15] = COS7 lysate on small-molecule microarray, probe aHis, 635 nm (AID 1123); details: COS7 cell lysate, fluorescence, higher = more signal;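 further: z-score combines 667nm fluorescence intensity with signal-to-noise per printed compound spot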
[16] = compound binding in COS7 lysate, probe aLAP1, primary screen, cell lysate, small-molecule microarray (AID 1124); details: probe aLAP1, fluorescence, higher = more signal;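 further: lysate comes from COS7 cells expressing LAP1 and is applied at 0.3 µg/mL; score merges spot fluorescence near 667 nm with signal-to-noise over triplicate slides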
Sam68 (KHDRBS1) = assay: Sam68 small-molecule binders, primary screen, biochemical, small-molecule microarray, 635 nm fluorescence (AID 1125); details: small-molecule microarray binding, higher = more signal;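 further: score merges 667 nm channel intensity with signal to noise over triplicate slides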
[17] = test system: Chordin-like protein 2 (CHRDL2); assay: CHRDL2 small-molecule binders, primary screen, biochemical, small-molecule microarray, 635 nm fluorescence (AID 1126); details: small-molecule microarray binding, fluorescence 635 nm; higher = more signal;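 further: printed compound slides probed with Chrdl2 protein at 4 µg/mL for 1 h at 4 C; score merges 667 nm emission intensity with signal to noise over three replicate slides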
[18] = target: Concanavalin-A (Canavalia ensiformis) (UniProt P02866); assay: ConA small-molecule binders, primary screen, artefact control for SMM control protein annotation, biochemical, small-molecule microarray, Alexa647 label, 635 nm (AID 1127); details: ConA-A647 binding fluorescence, higher = more signal;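 further: z combines 667 nm emission intensity with signal-to-noise across three replicate slides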
Chain of Concanavalin-A (Canavalia ensiformis) (P02866 whole entry, looked up): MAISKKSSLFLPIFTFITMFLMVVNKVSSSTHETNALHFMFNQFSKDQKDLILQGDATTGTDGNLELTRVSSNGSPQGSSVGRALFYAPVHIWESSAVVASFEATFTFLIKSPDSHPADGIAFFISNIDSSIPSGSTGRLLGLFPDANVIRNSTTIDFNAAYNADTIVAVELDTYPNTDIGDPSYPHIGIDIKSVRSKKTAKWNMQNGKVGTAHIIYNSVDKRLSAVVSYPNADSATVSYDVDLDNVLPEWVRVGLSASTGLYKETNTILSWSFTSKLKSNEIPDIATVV

SMILES	composite z-score [1]	z-score [2]	composite z-score [3]	composite z-score [4]	composite z-score [5]	composite z-score [6]	composite z-score [7]	composite z-score [8]	composite z-score [9]	composite z-score [10]	composite z-score (Albumin (Bos taurus))	composite Z-score [11]	composite z-score [12]	composite z-score [13]	composite z-score [14]	composite z-score [15]	composite z-score [16]	composite z-score (Sam68 (KHDRBS1))	composite z-score [17]	composite z-score [18]
CC(CO)N1C(=O)[C@]2(C)C3C(=O)OCCC/C=C\[C@H]3OC23C=CCN(c2ccc(Cl)cc2)C(=O)[C@@H]13 (stereo not given in full)	-0.886	0.636	-0.945	-0.275	0.079	-0.0573	-0.243	-0.318	-0.549	-0.358	0.739	-0.462 (inactive)	-0.186	-0.14	0.867	-0.354	0.644	-1.61	0.217	-0.474
C=CCNC(=O)[C@@H]1[C@H]2C(=O)O[C@H](c3ccccc3)[C@H](c3ccccc3)N2[C@H](c2ccc(OCCO)cc2)[C@@]12C(=O)N(C(=O)OCCOC)c1ccc(C#Cc3ccc(OC)cc3)cc12	1.01	-1.14	0.399	1.6	0.169	-0.27	-0.291	-0.272	0.229	1.22	0.645	-0.116 (inactive)	0.182	-0.151	0.402	1.39	0.78	1.3	0.151	1.14
COCCOC(=O)N1C(=O)[C@@]2(c3cc(C#CC4(O)CCCCCC4)ccc31)[C@H](C(=O)N1CCc3cc(OC)c(OC)cc3C1)[C@H]1C(=O)O[C@H](c3ccccc3)[C@H](c3ccccc3)N1[C@@H]2c1ccc(OCCO)cc1	1.14	-1.22	0.805	0.903	-0.392	-0.0685	-0.0011	-0.136	0.695	0.152	0.121	0.28 (inactive)	-0.021	-0.0617	0.515	0.535	0.272	1.31	0.666	1.12
C=CCN1Cc2ccccc2[C@@H]2OC(c3ccc(OCCCO)cc3)=N[C@]2(CC=C)C1=O	0.139	-1.43	0.718	0.698	-0.0856	0.128	0.0469	0.634	2.02	2.04	-0.187	1.79 (inactive)	0.43	0.147	0.544	3.16	0.585	1.22	1.44	1.1
COCCCNC(=O)[C@@H]1c2ccccc2C(=O)N(C(C)C)[C@H]1c1ccc(CO)cc1	-1.72	-0.183	0.0506	0.355	0.254	-0.0828	-0.221	-0.1	0.846	0.886	0.0913	0.0178 (inactive)	0.0577	-0.125	0.25	-0.756	-0.366	0.0457	-0.0306	0.856
CCCCN1CC=CC23O[C@@H]4/C=C\CCCOC(=O)C4[C@H]2C(=O)N(CCO)[C@@H]3C1=O (stereo not given in full)	0.493	-0.219	-1.51	-0.343	0.278	-0.221	-0.206	-0.158	0.0966	-0.401	0.634	0.257 (inactive)	-0.426	-0.161	0.321	1.1	-0.0065	0.109	-1.08	-0.557
C=C[C@H](C)[C@H](OC(=O)Nc1ccc(SC)cc1)c1ccc(OCCO)cc1	0.248	-1.19	-0.0482	0.272	-0.037	-0.183	0.142	0.576	1.6	1.58	0.548	2.78 (inactive)	-0.0647	-0.0533	0.575	2.19	0.277	1.06	0.516	1.04
CCCC=C(CCC)[C@@H](NP(=O)(c1ccccc1)c1ccccc1)c1ccc(-c2ccccc2)cc1	1.23	-2.72	0.53	0.877	0.796	0.328	0.972	1.35	0.946	1.3	0.91	0.439 (inactive)	0.36	0.0117	0.561	2.52	0.272	1.34	-0.465	1.09
C=CCNC(=O)[C@@H]1[C@H]2C(=O)O[C@H](c3ccccc3)[C@H](c3ccccc3)N2[C@H](c2ccccc2OCCO)[C@@]12C(=O)Nc1ccc(C#CCC(C(=O)OC)C(=O)OC)cc12	0.562	-3.28	-0.034	0.138	-0.147	-0.0258	-0.147	-0.303	0.458	0.894	-0.0735	0.822 (inactive)	0.514	0.283	0.648	1.66	1.62	1.27	-0.14	0.727
CO[C@H]1O[C@H](CO)[C@@H](OC(=O)Nc2ccc(Br)cc2)[C@@H]2OC(=O)[C@@H](Cc3ccccc3)C/C=C/C[C@H](Cc3ccccc3)C(=O)O[C@@H]12	0.816	-3.75	0.142	0.534	0.149	0.218	0.0483	1.04	0.325	0.804	0.771	-1.09 (inactive)	0.11	-0.0601	0.635	1.65	0.0964	0.968	-0.173	0.516
